Bioassay records: PubChem BioAssay, several laboratories
Autofluor counter – counter-screen for toxin protease inhibitors: compound fluorescence | compound autofluorescence counterscreen, microsphere flow cytometry; stronger effect = higher value | fluorescence intensity (concentration not given with the values) | 360,000 tested, 3.1% active; in the data active = fluorescence intensity above about 16000; inconclusive = no clear call, values can overlap the other calls
BJeLR lethal – BJeLR cell viability loss; BJeLR (HRASV12) viability, CellTiter-Glo ATP luminescence, 48 h; inhibition, % (test concentration not listed); 300,000 tested, 0.17% active; AID 1554; in the data active = inhibition above about 50%; inconclusive = no clear call, values can overlap the other calls
BoNT-A LC inh2 – blocks Botulinum neurotoxin A light chain protease; multiplex microsphere protease substrate cleavage, flow cytometry; inhibition, % at 10 µM; 360,000 tested, 0.17% active
BoNT-F LC inh – BoNT F light chain protease inhibition; Multiplex microsphere protease cleavage assay, flow cytometry; inhibition, % at 10 µM; 360,000 tested, 0.22% active; in the data active = inhibition above about 35%, passing the limit was not always enough; inconclusive = no clear call, values can overlap the other calls
Anthrax LF inh2 – blocks Bacillus anthracis lethal factor protease. multiplex microsphere protease cleavage assay, LF. AID 588501. 360,000 tested, 0.12% active. inhibition, % at 10 µM
Target sequence (P15917 whole entry, looked up): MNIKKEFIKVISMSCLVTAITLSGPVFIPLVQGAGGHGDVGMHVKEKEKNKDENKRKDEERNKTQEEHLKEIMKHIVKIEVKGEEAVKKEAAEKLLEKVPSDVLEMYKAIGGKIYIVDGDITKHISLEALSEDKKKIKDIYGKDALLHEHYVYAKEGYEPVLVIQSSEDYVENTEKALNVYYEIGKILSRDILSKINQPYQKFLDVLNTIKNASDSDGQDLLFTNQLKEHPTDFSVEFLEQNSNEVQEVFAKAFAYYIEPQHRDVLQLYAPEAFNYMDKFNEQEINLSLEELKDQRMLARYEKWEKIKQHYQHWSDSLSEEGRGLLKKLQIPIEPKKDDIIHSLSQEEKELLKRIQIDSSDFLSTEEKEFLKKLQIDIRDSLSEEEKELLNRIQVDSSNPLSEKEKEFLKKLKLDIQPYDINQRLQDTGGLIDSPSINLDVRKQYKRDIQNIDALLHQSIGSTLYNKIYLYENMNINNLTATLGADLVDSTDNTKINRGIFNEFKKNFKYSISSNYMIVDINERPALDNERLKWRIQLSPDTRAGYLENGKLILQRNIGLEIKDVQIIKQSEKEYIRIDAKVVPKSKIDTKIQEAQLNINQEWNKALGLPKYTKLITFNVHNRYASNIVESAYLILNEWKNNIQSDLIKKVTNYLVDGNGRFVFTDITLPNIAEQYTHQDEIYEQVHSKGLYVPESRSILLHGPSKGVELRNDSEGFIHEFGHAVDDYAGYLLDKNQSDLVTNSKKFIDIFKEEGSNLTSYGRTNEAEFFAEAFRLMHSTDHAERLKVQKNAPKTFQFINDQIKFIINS
Hits are given with their value. Hits are enriched below; roughly 3.5% of the tested compounds scored in any of these assays. Rule as the data show it, unless noted: active = inhibition above about 30%; inconclusive = no clear call, values can overlap the other calls; inactive = below that.

What do the screens show for `COc1cc2[nH]c(=O)n(CCCCCC(=O)NCCCN3CCCC3=O)c(=O)c2cc1OC`?
Autofluor counter: 16148; BJeLR lethal: inactive; BoNT-A LC inh2: inactive; BoNT-F LC inh: inactive; Anthrax LF inh2: inactive

What do the screens show for `CS(=O)(=O)N(CC(=O)Nc1ccccc1)Cc1ccc(Cl)cc1`?
Autofluor counter: inactive; BJeLR lethal: inactive; BoNT-A LC inh2: inactive; BoNT-F LC inh: inactive; Anthrax LF inh2: inactive

How did CCOC(=O)c1c(N)sc(C(=O)N(C)C)c1CN1CCOCC1 do in these assays?
Autofluor counter: 20070; BJeLR lethal: inactive; BoNT-A LC inh2: inactive; BoNT-F LC inh: inactive; Anthrax LF inh2: inactive

What do the screens show for `C(/C=C/c1ccccc1)=N/N1CCN(c2ccccc2)CC1`?
Autofluor counter: 17556; BJeLR lethal: inactive; BoNT-A LC inh2: inconclusive; BoNT-F LC inh: inactive; Anthrax LF inh2: inactive

How did N#CC1=C(Nc2ccccc2)SC=C(c2ccc(F)cc2)N=C1N1CCOCC1 do in these assays?
BJeLR lethal: inactive

What do the screens show for `Nc1nc(-c2cccnc2)nn1C(=O)Cc1ccccc1`?
Autofluor counter: 22678; BJeLR lethal: inactive; BoNT-A LC inh2: inactive; BoNT-F LC inh: inactive; Anthrax LF inh2: inactive

What do the screens show for `CCOC(=O)C1CCN(Cc2cnc(Oc3ccc(OC)cc3)s2)CC1`?
Autofluor counter: 24024; BJeLR lethal: inactive; BoNT-A LC inh2: inactive; BoNT-F LC inh: inactive; Anthrax LF inh2: inactive

Results for Cc1ccc2c(c1)N(C(C)C(=O)N1CCC3(CC1)OCCO3)C(=O)CO2 (stereo not drawn) ?
Autofluor counter: inactive; BJeLR lethal: inactive; BoNT-A LC inh2: inactive; BoNT-F LC inh: inactive; Anthrax LF inh2: inactive

How did Cc1ccc(OCC(O)Cn2c(=N)n(Cc3ccccc3)c3ccccc32)cc1 (stereo not drawn) do in these assays?
Autofluor counter: 22794; BJeLR lethal: inactive; BoNT-A LC inh2: inactive; BoNT-F LC inh: inactive; Anthrax LF inh2: inactive

What do the screens show for `COCCN(C(=O)CC(C)(C)C)c1nnc(-c2cccnc2)s1`?
Autofluor counter: inactive; BJeLR lethal: inactive; BoNT-A LC inh2: inactive; BoNT-F LC inh: inactive; Anthrax LF inh2: inactive

Results for Cc1ccc(CNC(=O)C(C)OC(=O)c2cccs2)cc1 (stereo not drawn) ?
Autofluor counter: inactive; BJeLR lethal: inactive; BoNT-A LC inh2: inactive; BoNT-F LC inh: inactive; Anthrax LF inh2: inactive

What do the screens show for `Cn1nc(C(C)(C)C)cc1C(=O)N1CCCC(c2cc(C(=O)Nc3ccccc3Cl)no2)C1` (stereo not drawn)?
Autofluor counter: inactive; BoNT-A LC inh2: inactive; BoNT-F LC inh: inactive; Anthrax LF inh2: inactive

Results for CCOC(=O)c1cnn(CCOC(=O)c2ccc(F)cc2)c1NC(=O)c1ccc(F)cc1 ?
Autofluor counter: inactive; BJeLR lethal: inactive; BoNT-A LC inh2: inactive; BoNT-F LC inh: inactive; Anthrax LF inh2: inactive

What do the screens show for `CCCCOc1ccccc1NC(=O)CSc1nnnn1C(C)(C)C`?
Autofluor counter: 17476; BJeLR lethal: inactive; BoNT-A LC inh2: inactive; BoNT-F LC inh: inactive; Anthrax LF inh2: inactive

Results for CCn1c(CN2CCN(c3cccc(C)c3C)CC2)n[nH]c1=S ?
Autofluor counter: inactive; BJeLR lethal: inactive; BoNT-A LC inh2: inactive; BoNT-F LC inh: inactive; Anthrax LF inh2: inactive

What do the screens show for `CCOc1ccccc1C(=O)NC(C(=O)OCC(=O)NNC(=O)c1cccs1)C(C)C` (stereo not drawn)?
Autofluor counter: inactive; BoNT-A LC inh2: inactive; BoNT-F LC inh: inactive; Anthrax LF inh2: inactive

Results for N#CCC(=O)N/N=C/c1ccc(OCC(=O)Nc2ccc(F)cc2)cc1 ?
Autofluor counter: inactive; BJeLR lethal: inactive; BoNT-A LC inh2: inactive; BoNT-F LC inh: inactive; Anthrax LF inh2: inactive

What do the screens show for `C/C(=N\NC(=O)Cc1ccc(F)cc1)c1ccc(O)cc1`?
Autofluor counter: inactive; BJeLR lethal: inactive; BoNT-A LC inh2: inactive; BoNT-F LC inh: inactive; Anthrax LF inh2: inactive

Results for COc1ccc(NC(=O)CN(C)S(=O)(=O)c2ccccc2)cc1 ?
Autofluor counter: 20336; BJeLR lethal: inactive; BoNT-A LC inh2: inactive; BoNT-F LC inh: inactive; Anthrax LF inh2: inactive

What do the screens show for `CC(C)c1onc(C(=O)N2CCN(C(c3ccccc3)c3ccccc3)CC2)c1[N+](=O)[O-]`?
Autofluor counter: inactive; BJeLR lethal: 91.0; BoNT-A LC inh2: inactive; BoNT-F LC inh: inactive; Anthrax LF inh2: inactive

Results for CCC(C)[C@H](NS(=O)(=O)c1ccc(F)cc1Br)C(=O)OC (stereo partly drawn) ?
Autofluor counter: inactive; BoNT-A LC inh2: inactive; BoNT-F LC inh: inactive; Anthrax LF inh2: inactive

Results for Cc1c(O)cnc2nn(-c3ccccc3)c(=N)n12 ?
Autofluor counter: inactive; BoNT-A LC inh2: inactive; BoNT-F LC inh: inactive; Anthrax LF inh2: inactive

What do the screens show for `CCC(C)NCCCCOc1ccc(C)cc1[N+](=O)[O-]` (stereo not drawn)?
Autofluor counter: 20177; BJeLR lethal: inactive; BoNT-A LC inh2: inactive; BoNT-F LC inh: inactive; Anthrax LF inh2: inactive
